Rows were chosen to be rich in hits. Some 6.8% of all compounds tested hit in one or more screens of this group.
T cruzi growth-1: T. cruzi intracellular proliferation inhibitors, primary screen, cell-based, beta-gal Tulahuen parasites, NIH3T3 host, luminescence. T. cruzi beta-gal in NIH3T3, GalScreen luminescence, 90 h. inhibition, % at 8.34 µM. actives 5.9% (n = 77,000). AID 624255, 2012;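 active = mean inhibition above about 93%, with at least 55% of replicates each passing it, limit read from the data, passing the limit was not always enough; inconclusive = only one of those two conditions holds; inactive = neither condition holds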
Pf Dd2 growth: P. falciparum Dd2 growth inhibitors, primary screen, SYBR Green fluorescence, single dose replicates. 72 h; stronger effect = lower value. activity change, % at 10 µM. actives 2.3% (n = 94,000); in the data active = activity change below about -80%; inconclusive = no clear call, values can overlap the other calls
C diff growth: C. difficile growth inhibitors, primary screen, HTS; Clostridium difficile clinical isolate growth, OD600, 24 h; stronger effect = lower value; growth activity, negative = inhibition, % at 16 µg/mL (by protocol); actives 0.25% (n = 86,000); AID 1259249, 2017;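 active = mean growth activity at or below -80% and every replicate also at or below -80%; inconclusive = mean at or below -80% but some replicate above -80%; inactive = mean growth activity above -80%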;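 also: 0% = DMSO wells and -100% = levofloxacin 16 µg/mL wells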
T cruzi growth-2: T. cruzi intracellular proliferation inhibitors, confirmation, cell-based, NIH3T3 host, beta-gal parasite, luminescence, cherry-pick; AID 651739, 2012; inhibition, % at 8.35 µM; actives 72% (n = 5,600); T. cruzi beta-gal in NIH3T3, GalScreen luminescence, 90 h; shares compounds with T cruzi growth-1;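 active = mean replicate inhibition above about 95% and at least 55% of replicates individually reaching it, limit read from the data; inconclusive = only one of the two criteria is met; inactive = neither criterion is met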
T cruzi growth-3: inhibitors of intracellular T. cruzi replication, confirmation, NIH3T3 host cells, beta-gal parasites, cherry-pick, set 2; shares compounds with T cruzi growth-1; T. cruzi beta-gal in NIH3T3, GalScreen luminescence, 90 h; inhibition, % at 2.09 µM; actives 21% (n = 5,600);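 active = mean inhibition above about 95%, with at least 55% of replicates also reaching it, limit read from the data; inconclusive = meets just one of the two conditions; inactive = meets neither condition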;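 also: plate controls were neutral control median for no effect and positive control median for full effect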
3T3 cytotox: cytotoxicity in mouse NIH/3T3 fibroblasts, confirmation, cytotoxicity control for T. cruzi proliferation inhibitor project, cell-based, cherry-pick, single point | shares compounds with T cruzi growth-1 | NIH/3T3 viability, CellTiter-Glo ATP luminescence, 90 h | cytotoxicity (signal decrease), % at 8.35 µM | actives 14% (n = 5,600) | AID 651742, 2012;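 active = mean signal decrease across replicates above about 35% based on untreated-well scatter, with enough replicates individually passing, limit read from the data; inconclusive = no rule stated though some were filed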;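 also: 0% = median of neutral control wells and 100% = median of positive control wells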
3T3 cytotox 2: NIH/3T3 fibroblast cytotoxicity, confirmation, cytotoxicity control, cell-based, cherry-pick, single point, set 2 | shares compounds with T cruzi growth-1 | NIH/3T3 viability, CellTiter-Glo ATP luminescence, 90 h | inhibition, % at 24.9 µM | actives 56% (n = 5,600) | AID 651744, 2012;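 active = mean loss of cell viability signal at or above a set limit, and enough replicates individually reaching it; inconclusive = meets only the mean limit or only the replicate share; inactive = meets neither condition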;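 also: 0% = median of neutral control wells and 100% = median of positive control wells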
Numbers without * were called inactive.

For CCCC(=O)N1CCC2(CC1)CN(Cc1ccccc1F)[C@H](CO)c1c2c2ccc(OC)cc2n1C the results were Pf Dd2 growth inconclusive and C diff growth 2.
`COc1ccc(S(=O)(=O)Nc2ccc3c(c2)C(=O)N([C@@H](C)CO)C[C@@H](C)[C@@H](CN(C)S(=O)(=O)c2ccc(F)cc2)OCCCC[C@@H](C)O3)cc1` gave T cruzi growth-1 79, Pf Dd2 growth -42 and C diff growth 18.
Cc1ccc(S(=O)(=O)Nc2ccc3c(c2)C(=O)N([C@H](C)CO)C[C@H](C)[C@@H](CN(C)C(=O)Nc2ccc(C(F)(F)F)cc2)OCCCC[C@H](C)O3)cc1 was read as T cruzi growth-1 109*, Pf Dd2 growth -50, C diff growth -3, T cruzi growth-2 105*, T cruzi growth-3 113*, 3T3 cytotox 4 and 3T3 cytotox 2 11.
`COc1ccc(C#Cc2ccc([C@@H]3[C@@H](CO)N4C(=O)CN(C(=O)c5ccccc5)C[C@@H]34)cc2)cc1` gave Pf Dd2 growth -70 and C diff growth -7.
COc1ccc(NC(=O)N(C)C[C@@H]2Oc3cc(-c4ccncc4)ccc3S(=O)(=O)N([C@H](C)CO)C[C@H]2C)cc1 was read as T cruzi growth-1 72, Pf Dd2 growth 4 and C diff growth 0.
For Cc1cccc(-c2ccc([C@@H]3[C@H](CO)N4CCCCN(C(=O)NC(C)C)C[C@@H]34)cc2)c1 the results were T cruzi growth-1 104*, Pf Dd2 growth -23, C diff growth -3, T cruzi growth-2 110*, T cruzi growth-3 84, 3T3 cytotox 24 and 3T3 cytotox 2 105*.
Screening Cc1ccc(S(=O)(=O)N(C)C[C@H]2OCCCC[C@@H](C)Oc3ccc(NC(=O)Nc4ccccc4)cc3C(=O)N([C@@H](C)CO)C[C@@H]2C)cc1 returned T cruzi growth-1 109*, Pf Dd2 growth -83*, C diff growth 1, T cruzi growth-2 109*, T cruzi growth-3 63, 3T3 cytotox 18 and 3T3 cytotox 2 35*.
For N#Cc1ccc(-c2ccc3c(c2)[C@@H]2[C@@H](CCN2C(=O)C2CCCC2)[C@@H](CO)N3)cc1 the results were Pf Dd2 growth -76 and C diff growth -15.
`O=C(Cc1cccnc1)N[C@@H]1CC[C@H](CCn2cc(Cc3ccccc3)nn2)O[C@H]1CO` gave T cruzi growth-1 32, Pf Dd2 growth 23 and C diff growth -6.
O=S(=O)(c1cccc(F)c1)N1CC[C@@H]2[C@H]1c1cc(C#Cc3ccccc3F)ccc1N[C@@H]2CO was read as T cruzi growth-1 inconclusive, Pf Dd2 growth -9, C diff growth -6, T cruzi growth-2 92, T cruzi growth-3 108*, 3T3 cytotox 34 and 3T3 cytotox 2 104*.
O=C(C[C@@H]1CC[C@@H]2[C@H](COC[C@@H](O)CN2Cc2ccc(Oc3ccccc3)cc2)O1)Nc1nccs1 was read as T cruzi growth-1 108*, Pf Dd2 growth -32, C diff growth -4, T cruzi growth-2 102*, T cruzi growth-3 49, 3T3 cytotox 13 and 3T3 cytotox 2 8.
Screening O=S(=O)(c1ccccc1)N1CCCCN2[C@H](CO)[C@H](c3ccc(-c4cncnc4)cc3)[C@@H]2C1 returned T cruzi growth-1 35, Pf Dd2 growth 27 and C diff growth -5.
`O=C(C[C@H]1CC[C@H]2[C@@H](COC[C@@H](O)CN2S(=O)(=O)c2ccccc2)O1)Nc1ccc(-c2ccccc2)cc1` gave T cruzi growth-1 88 and Pf Dd2 growth -14.
Screening C[C@@H]1CN([C@@H](C)CO)C(=O)c2cc(/C=C/c3ccccc3)cnc2O[C@@H]1CN(C)C(=O)c1ccc(F)cc1 returned Pf Dd2 growth -64 and C diff growth -6.
Screening O=C(c1ccc(F)cc1)N1CCCCN2[C@H](C1)[C@H](c1ccc(/C=C/c3ccccc3)cc1)[C@@H]2CO returned T cruzi growth-1 inconclusive, Pf Dd2 growth -13, C diff growth -5, T cruzi growth-2 inconclusive, T cruzi growth-3 35, 3T3 cytotox 22 and 3T3 cytotox 2 103*.
Screening O=C(c1cccc(F)c1)N1CCCCN2[C@H](CO)[C@@H](c3ccc(/C=C/c4ccccc4)cc3)[C@H]2C1 returned T cruzi growth-1 92, Pf Dd2 growth -36 and C diff growth 32.
C[C@H](CO)N1C[C@H](C)[C@H](CN(C)S(C)(=O)=O)Oc2ncc(C#Cc3cccc(F)c3)cc2C1=O was read as Pf Dd2 growth -3 and C diff growth -5.
Screening O=C(C1CCOCC1)N1CC[C@@H]2[C@@H](CO)Nc3ccc(-c4ccc(F)cc4)cc3[C@@H]21 returned T cruzi growth-1 105*, Pf Dd2 growth 32, C diff growth -7, T cruzi growth-2 99*, T cruzi growth-3 60, 3T3 cytotox -13 and 3T3 cytotox 2 14.
`C[C@@H]1CN([C@@H](C)CO)S(=O)(=O)c2ccc(-c3ccc(F)cc3)cc2O[C@@H]1CN(C)C(=O)C1CCC1` gave T cruzi growth-1 62 and Pf Dd2 growth -7.
O=C(Cc1ccncc1)NCC[C@@H]1CC[C@@H](NC(=O)C2CCOCC2)[C@@H](CO)O1 was read as T cruzi growth-1 -15, Pf Dd2 growth 13 and C diff growth 5.
For Cc1ccc(S(=O)(=O)Nc2ccc3c(c2)C(=O)N([C@H](C)CO)C[C@@H](C)[C@@H](CN(C)CC2CCCCC2)OCCCC[C@H](C)O3)cc1 the results were T cruzi growth-1 93, Pf Dd2 growth -48 and C diff growth 10.
C[C@H](CO)N1C[C@H](C)[C@@H](CN(C)C(=O)Nc2ccc3c(c2)OCO3)Oc2ccc(NC(=O)Nc3ccc(F)cc3)cc2CC1=O was read as T cruzi growth-1 -1, Pf Dd2 growth -68 and C diff growth -10.
For C[C@H](CO)N1C[C@H](C)[C@H](CN(C)C(=O)Nc2ccc(C(F)(F)F)cc2)Oc2c(NC(=O)c3ccc(-c4nccs4)cc3)cccc2C1=O the results were T cruzi growth-1 116*, Pf Dd2 growth -44, T cruzi growth-2 102*, T cruzi growth-3 72, 3T3 cytotox 31 and 3T3 cytotox 2 84*.
COc1ccc(NC(=O)Nc2ccc3c(c2)C(=O)N([C@H](C)CO)C[C@@H](C)[C@H](CN(C)Cc2ccc(Cl)c(Cl)c2)OCCCC[C@H](C)O3)cc1 was read as T cruzi growth-1 121*, Pf Dd2 growth -62, C diff growth -6, T cruzi growth-2 93, T cruzi growth-3 107*, 3T3 cytotox 9 and 3T3 cytotox 2 17.

Bioassay records from PubChem BioAssay.
